Holding throughout (assay): NCI-60 one-dose screen, 48 h (100 = growth as untreated, 0 = no growth, -100 = all killed)
Holding throughout (details): 10 µM unless noted

Assay [1] relates to SR leukemia.
Assay [2] relates to RPMI-8226 leukemia.
Assay [3] has as its system OVCAR-8 ovarian.
The subject of assay [4] is OVCAR-5 ovarian.
Assay [5] relates to OVCAR-4 ovarian.
Assay [6] deals with SK-OV-3 ovarian.
Assay [7] has as its system IGROV1 ovarian.
Assay [8] has as its system OVCAR-3 ovarian.
For assay [9], the system named is HS 578T breast.
The test system of assay [10] is NCI/ADR-RES ovarian.
Assay [11] deals with T-47D breast.
For assay [12], the system named is BT-549 breast.
The subject of assay [13] is MDA-MB-435 melanoma.
Assay [14] relates to SW-620 colon.
The test system of assay [15] is MCF7 breast.
Assay [16] has as its system HCT-116 colon.
Assay [17] has as its system HCC-2998 colon.
For assay [18], the system named is KM12 colon.

This is part of a sample that, as a whole, favours compounds with a hit. Of some 83,000 tested, about 20% had one in any assay.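 For each line, cells grew in 96-well plates with the test compound present at a single concentration for 48 hours.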 Values without a mark were called inactive. Calls of active or inactive are those of the source. Rule for the calls: active = growth percent below 10; inactive = the rest.

Turning to `Nc1nc(SCc2ccccc2)c2ncn(C3CCCC3)c2n1`, the growth in [1] is 81.4%; in assay [2], 92.9%; in [3], 110%; in [4], 96.4%; in [5], 101%; in assay [6] it was 107%. Also, the growth in [7] was 98.1%; in [8] it was 112%; in assay [9] it was 139%; in assay [10] it was 92.5%; in [11] it was 98.7%; in assay [12] it was 116%. The growth is 104% in assay [13]; 102% in [14]; 91.7% in [15]; 107% in [16]; 107% in assay [17]; 113% in [18].
As to `O=C(CN1CCN(c2cc3c(cc2F)c(=O)c(C(=O)O)cn3C2CC2)CC1)Nc1nc(-c2ccc(Cl)cc2)cs1`, the growth is 29.3% in assay [1]; 1.14% (active) in [2]; 13.2% in [3]; 51.7% in assay [4]; 67.7% in [5]; 21.1% in assay [6]. The growth in assay [7] was 38.6%; in assay [8], 14.2%; in assay [9], 32.2%; in assay [10], 56.9%; in assay [11], 40.2%; in assay [12] it was 26.3%. For the same compound, the growth in assay [13] is 25.2%; in [14] it was 26.2%; in [15], 23.5%; in [16], 13.7%; in [17], 29.8%; in assay [18] it was 21.8%.
With `CCN(CC)C12CCCCC1(C)C(C#N)(C#N)C(C#N)=C(N)O2` (centres undefined), the growth in assay [1] was 92.7%; in [2], 125%; in assay [3] it was 93.4%; in [4] it was 101%; in assay [5] it was 100%; in assay [6], 110%. Moreover, the growth in [7] is 111%; in assay [8] it was 98.3%; in [9] it was 120%; in [10], 101%; in assay [11] it was 98.8%; in assay [12], 103%. In addition, the growth in [13] was 96.8%; in [14], 109%; in assay [15], 105%; in assay [16], 100%; in [17], 96.3%; in [18], 106%.
For `COc1ccc(OCC(=O)Nc2ccc(-c3nc4ccccc4s3)cc2C)cc1`, the growth was 76.1% in [1]; 66% in [2]; 113% in assay [3]; 78.1% in assay [4]; 55% in [5]; 99.5% in assay [6]. In addition, the growth in assay [7] was 35.2%; in assay [8], 102%; in assay [9] it was 87.8%; in [10] it was 85%; in [11] it was 30.4%; in [12] it was 91.9%. Moreover, the growth in assay [13] is 101%; in assay [14], 97%; in assay [15] it was 29.9%; in [16], 74%; in assay [17], 90.4%; in [18], 107%.
Consider `COc1nc2c(cc1S(=O)(=O)c1ccccc1)CCc1c-2cnn1-c1ccc(Cl)cc1`, for which the growth in [1] was 80.7%; in [2], 93.3%; in assay [3], 104%; in assay [4], 85.5%; in assay [5] it was 90.4%; in assay [6] it was 95.5%. Moreover, the growth was 100% in assay [7]; 111% in [8]; 82% in assay [9]; 89.9% in [10]; 83.2% in [11]; 109% in [12]. In addition, the growth in [13] is 90.8%; in assay [14], 93.1%; in assay [15], 95.2%; in assay [16] it was 88.1%; in [17], 92.9%; in assay [18], 109%.
For the compound `O=c1cc(-c2ccccc2)[nH]c2ccccc12`, the growth is 22.8% in assay [1]; 22.4% in assay [2]; 35% in assay [3]; 50.6% in [4]; 64.5% in assay [5]; 37.5% in assay [6]. In addition, the growth in assay [7] is -7.72% (active); in assay [8], -37.8% (active); in assay [9], 25.9%; in [10] it was -2.1% (active); in assay [11], 47.9%; in [12], -12.2% (active). The growth in [13] is -16.8% (active); in assay [14], 29.8%; in [15], 15.6%; in assay [16], 25.1%; in assay [17] it was 18.5%; in assay [18], 12.7%.
Turning to `COC1=CC(=O)C(OC)=C(OC)C1=O`, the growth in [1] was 36.5%; in assay [2] it was 67.1%; in [3] it was 101%; in assay [4], 107%; in assay [5], 77.4%; in [6] it was 92.5%. The growth in assay [7] was 113%; in [8], 104%; in assay [9], 95.5%; in [10], 100%; in assay [11], 97%; in assay [12], 101%. The growth in [13] was 97.5%; in assay [14] it was 101%; in [15], 90.6%; in assay [16], 92.3%; in assay [17], 117%; in assay [18], 110%.
Take `COc1ccc(/C=C2\N=C3SC=C(N)N3C2=O)cc1`: the growth was -21.3% (active) in assay [1]; -28.8% (active) in assay [2]; 35.7% in assay [3]; 59.9% in [4]; 21.5% in [5]; 45.6% in assay [6]. Further, the growth was 9.81% (active) in assay [7]; 24.2% in assay [8]; 50.4% in assay [9]; 42.3% in assay [10]; 9.75% (active) in assay [11]; 11.8% in assay [12]. The growth in assay [13] was 9.59% (active); in assay [14] it was 21.9%; in assay [15], 13.4%; in assay [16] it was -6.91% (active); in [17], 40.9%; in assay [18], 46.9%.

For the origin of these results see PubChem BioAssay (NCI).
